From PubChem BioAssay (NCI)
Several values for one entry are separate records, joined by “and”; a condition that tells them apart may be missing. Identical values can stand only once. The panel holds about 83,000 compounds, 20% with a hit somewhere; the sample as a whole holds those more often.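 How to read the values: 0–100, growth inhibition (40 = 60% inhibited); 0, no net growth; -100 to 0, cell death (-40 = 40% of starting cells died; -100 = all dead).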

Key:
Assay in all cases: NCI-60 one-dose screen, 48 h (100 = growth as untreated, 0 = no growth, -100 = all killed); active = growth percent below 10; inactive = the rest
[1] = test system: NCI-H23 lung; conditions: 10 µM unless noted
[2] = test system: NCI-H226 lung; conditions: 10 µM unless noted
[3] = test system: NCI-H322M lung; conditions: 10 µM unless noted
[4] = test system: HOP-62 NSCLC; conditions: 10 µM unless noted
[5] = test system: NCI-H460 lung; conditions: 10 µM unless noted
[6] = test system: NCI-H522 lung; conditions: 10 µM
[7] = test system: A549/ATCC NSCLC; conditions: 10 µM unless noted
[8] = test system: 786-0 renal; conditions: 10 µM unless noted
[9] = test system: COLO 205 colon; conditions: 10 µM unless noted
[10] = test system: DU-145 prostate; conditions: 10 µM unless noted
[11] = test system: K-562 leukemia; conditions: 10 µM unless noted
[12] = test system: MALME-3M melanoma; conditions: 10 µM unless noted
[13] = test system: MDA-MB-231 breast; conditions: 10 µM unless noted
[14] = test system: SF-268 CNS; conditions: 10 µM unless noted
[15] = test system: SF-295 CNS; conditions: 10 µM unless noted
[16] = test system: SF-539 CNS; conditions: 10 µM unless noted
[17] = test system: UACC-257 melanoma; conditions: 10 µM unless noted
[18] = test system: M14 melanoma; conditions: 10 µM unless noted
[19] = test system: RXF 393 renal; conditions: 10 µM unless noted
[20] = test system: HOP-92 NSCLC; conditions: 10 µM

Measured: growth

C/C(=C\c1ccccc1)c1ccccn1
inactive: [1] 107% | [2] 90.9% | [3] 96.8% | [4] 105% | [5] 105% | [6] 109% | [7] 115% | [8] 104% | [9] 114% | [10] 112% | [11] 105% | [12] 102% | [13] 91% | [14] 99.3% | [15] 113% | [16] 98.1% | [17] 105% | [18] 108%

COc1ccc(N/C=C/C2=[N+](C)c3ccccc3C2(C)C)c(OC)c1
inactive: [1] 79.8% | [2] 83% | [3] 102% | [4] 92.7% | [5] 96.3% | [6] 89.9% | [8] 88.9% | [9] 99.5% | [10] 102% | [11] 103% | [12] 85.5% | [13] 85.2% | [19] 97.4% | [14] 95.6% | [15] 86.2% | [16] 102% | [17] 99.5% | [18] 86.4%

Nc1ncnc2c1ncn2C1OC(COP(=O)(O)O)C(O)C1O (stereo unspecified)
inactive: [1] 110% | [2] 113% | [4] 115% | [20] 103% | [6] 114% | [7] 114% | [8] 105% | [9] 130% | [10] 120% | [11] 119% | [13] 102% | [19] 131% | [14] 126% | [16] 105% | [17] 110% | [18] 111%

NN1CCOC(c2ccccc2)C1 (stereo unspecified)
inactive: [1] 104% | [2] 99.4% | [3] 97.7% | [4] 99.6% | [5] 115% | [6] 125% | [7] 104% | [8] 103% | [9] 107% | [10] 102% | [11] 10.3% | [13] 99.1% | [19] 101% | [14] 99.6% | [15] 118% | [16] 100% | [17] 103% | [18] 90.9%

O=C1C=C(Nc2ccccc2)c2ccccc2C1=O
inactive: [1] 23% and 66.1% | [2] 66.4% and 83.4% | [3] 88.3% and 98.1% | [4] 19.1% and 123% | [5] 14.5% and 93.2% | [6] 76.8% and 86.6% | [8] 99.8% and 99.3% | [9] 108% and 91.9% | [10] 21.2% and 97.3% | [11] 54.7% and 98.7% | [12] 70.1% and 71% | [13] 69.1% and 59.7% | [19] 96.7% | [14] 80.3% and 92.8% | [15] 61.1% and 105% | [16] 44.4% and 105% | [17] 88.7% and 97.9% | [18] 47% and 107%

N#CC(C#N)N=Nc1cc(Cl)ccc1Cl
inactive: [1] 106% | [2] 104% | [4] 104% | [5] 102% | [6] 89.8% | [8] 102% | [9] 110% | [10] 111% | [11] 95.3% | [13] 91.7% | [19] 115% | [14] 95% | [16] 99.8% | [17] 92% | [18] 98.5%

CC(C)C(C)(C)c1ccc(O)cc1
inactive: [1] 103% | [2] 99.3% | [3] 102% | [4] 104% | [5] 104% | [6] 99.7% | [7] 102% | [9] 108% | [10] 107% | [11] 50.4% | [12] 107% | [13] 108% | [19] 112% | [14] 99.8% | [15] 118% | [16] 99.4% | [17] 104% | [18] 105%
